# Screens deposited in PubChem BioAssay by several laboratories.
# CYP2C19 activ = increases human CYP2C19 enzyme activity; recombinant CYP2C19, luciferin-H EGE luminescence; hits give high values; 0 = fully inhibited enzyme, 1 = untreated enzyme; activation factor at 5 µM; 96,000 tested, under 10 active; AID 1025;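 active means activation factor of at least 2 at 5 µM in the primary screen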;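 further: 0 = wells with 2.5 mM tranylcypromine and 1 = vehicle-only wells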
# Target sequence (P33261 whole entry, looked up): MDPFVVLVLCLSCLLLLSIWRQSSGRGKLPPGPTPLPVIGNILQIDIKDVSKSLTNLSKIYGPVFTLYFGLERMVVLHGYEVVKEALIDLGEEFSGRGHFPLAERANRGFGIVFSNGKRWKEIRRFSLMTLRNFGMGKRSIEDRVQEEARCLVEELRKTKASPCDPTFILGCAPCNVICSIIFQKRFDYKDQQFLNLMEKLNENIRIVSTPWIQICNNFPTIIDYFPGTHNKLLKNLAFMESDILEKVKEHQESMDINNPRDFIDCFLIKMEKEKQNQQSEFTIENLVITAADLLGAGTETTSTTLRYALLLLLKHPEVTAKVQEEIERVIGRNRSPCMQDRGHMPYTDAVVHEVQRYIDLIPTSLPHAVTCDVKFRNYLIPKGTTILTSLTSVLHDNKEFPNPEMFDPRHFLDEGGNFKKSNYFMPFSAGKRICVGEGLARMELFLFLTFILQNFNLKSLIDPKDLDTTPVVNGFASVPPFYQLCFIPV
# CYP2C19 inhib = blocks human cytochrome P450 2C19; P33261; CYP2C19 Supersomes, luciferin-H EGE luminescence, 30 min; inhibition, % at 5 µM; 96,000 compounds, 21% hits;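 active means CYP2C19 inhibition above a set limit at 5 µM in the primary screen, cut at about 50% in these data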;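 further: plate controls were negative control wells for no effect and 2.5 mM tranylcypromine positive control for full effect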
# PostGolgi yeast = growth inhibition of a yeast mutant, post-Golgi transport screen; post-Golgi transport phenotypic cell assay; inhibition, % at 10 µM; 98,000 compounds, 0.9% hits; AID 739;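 further: yeast cells grown in 1536-well plates; yeast grown about 18 h at 30C before absorbance read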
# CYP2C9 activ = CYP2C9 (human) activation | P11712 | recombinant CYP2C9, luciferin-H conversion, luminescence; hits give high values; factor 1 = untreated enzyme, 0 = blocked | activation factor at 5 µM | 96,000 compounds, 1.4% hits;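 active means activation factor of 2 or more for CYP2C9 at a 5 µM dose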;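 further: 0 = sulfaphenazole-blocked wells and 1 = vehicle-only wells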
# CYP2C9 inh = human CYP2C9 inhibition; P11712; CYP2C9 Supersomes, luciferin-H conversion, luminescence; inhibition, % at 5 µM; 96,000 compounds, 20% hits;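 active means blocking of liver enzyme CYP2C9 beyond about 50% at 5 µM, limit read from the data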
# PostGolgi ctrl = yeast control strain growth, post-Golgi counter-screen; efflux-deficient yeast background strain, growth absorbance A615, 16 h; 98,000 compounds, 5% hits; AID 738; inhibition, % at 10 µM
# Starred values were filed as active, the others as inactive; / = no result shown. A selection: hits, their analogues and other compounds. The true share with any hit is near 32%. Unless noted, no stated cut-off is given here; in the data, active means inhibition above about 30%; inactive means the rest.
SMILES,CYP2C19 activ,CYP2C19 inhib,PostGolgi yeast,CYP2C9 activ,CYP2C9 inh,PostGolgi ctrl
CC1CN(CC(=O)N2CCc3[nH]c4ccccc4c3C2)CC(C)O1 (stereo unspecified),0.7,26,1,0.9,11,7
O=C(O)CCSc1nnnn1-c1ccccc1,1.1,-14,-2,1.1,-14,-3
CCOc1ccccc1NC(=O)c1ccccc1NS(C)(=O)=O,0.9,9,6,0,96*,12
FC(F)C(F)(F)C(F)(F)C(F)(F)c1cc(-c2ccccc2)n[nH]1,0.1,85*,1,0.2,76*,46*
CCN(CC)CCCN(Cc1cc2ccc(C)c(C)c2[nH]c1=O)C(=O)NC1CCCCC1,1.1,-5,1,1,-2,7
O=C(Cc1ccc(-n2c(=S)[nH]c3ccccc3c2=O)cc1)N1CCC(N2CCCCC2)CC1,1,-2,-15,0.1,92*,-1
COc1ccc(OC)c(C2C(C(C)=O)=C(O)C(=O)N2c2ccc(O)cc2)c1 (stereo unspecified),0.9,14,-3,0.8,20,-9
Cc1cccc(-n2c(-c3csc(C)c3)n[nH]c2=S)c1,0.6,35,-1,0.8,21,5
COc1ccc(-n2nnnc2/C=C\Nc2ccccc2C(=O)c2ccccc2)cc1,0.5,51*,5,1.2,-21,14
CC(c1ccco1)N(C(=O)Nc1ccc(Cl)cc1)c1ccccn1 (stereo unspecified),0.2,85*,-2,0.4,56*,-5
CCC(CC)NC(=O)COC(=O)c1cccc(C)c1O,0.8,16,7,1.1,-12,-5
O=C1CC(Nc2ccccc2)C(=O)N1CCc1ccccc1 (stereo unspecified),0.2,79*,-9,0.9,8,5
c1ccc(-c2cc3c(ccc4nonc43)nn2)cc1,1,5,-1,0.9,15,10
O=C(Nc1cccc(Cl)c1)c1ccncc1,0.3,68*,-3,0.7,25,13
S=c1nc(-c2ccccc2)n(Cc2ccco2)c2c1CCCC2,1,5,-5,0.8,23,5
Cc1sc(=NC(=O)c2ccco2)n(C)c1-c1ccccc1,0.6,40,2,0.3,65*,23
CC(NC(=O)C(CC(=O)OC(C)(C)C)NC(=O)OC(C)(C)C)C(N)=O (stereo unspecified),1,4,0,0.9,8,2
C/C(=N\NC(=O)c1csc2ccccc12)c1ccc(O)cc1,0.2,84*,-3,2.8*,-175,13
CCC(c1nc2ccccc2c(=O)n1CCN1CCOCC1)N1C(=O)c2ccccc2C1=O (stereo unspecified),1,3,-1,0.7,29,4
CN(C)S(=O)(=O)c1cccc(-c2nnc(-c3ccccc3)o2)c1,0.5,48,-19,0.1,92*,1
Cc1ccc(-c2nnc(SCC(=O)N3CC(C)CC(C)C3)o2)cc1C (stereo unspecified),/,/,2,/,/,15
CC(C)=CCCC1=CCC(/C(C)=N/NC(N)=O)CC1 (stereo unspecified),0.7,26,23,0.8,19,22
O=C(CCc1nc2ccccc2[nH]1)Nc1ccc2c(c1)OCO2,0.7,34,-6,0.6,37,11
COc1ccc(-n2c(C)cc(C(=O)CSc3nnc(-c4ccoc4C)n3C)c2C)cc1,0.4,57*,3,0.5,54*,10
O=C(NC1=NC2CCCCC2N1)c1ccccc1 (stereo unspecified),0.7,32,-1,1,2,-8
SMILES,CYP2C19 activ,CYP2C19 inhib,PostGolgi yeast,CYP2C9 activ,CYP2C9 inh,PostGolgi ctrl
CC1(C(=O)NCc2cccnc2)CCC(=O)N1Cc1cccs1 (stereo unspecified),0.5,52*,1,0.9,8,7
COc1ccc(/C=N/NC(=O)CSc2nnc(CCCc3ccc(OC)c(C)c3)o2)cc1,0.2,78*,-15,0.2,84*,6
COc1ccccc1N/C(=N/S(=O)(=O)c1ccc(Cl)cc1)c1ccccc1,0.3,73*,-10,0.5,46,7
O=C(CN1CCN(C(c2ccccc2)c2ccccc2)CC1)NC(=O)NCc1ccco1,0.9,7,5,2*,-96,36*
O=c1ccc(Oc2nc(N3CCOCC3)nc(N3CCOCC3)n2)n[nH]1,0.8,17,2,1,-3,4
COc1ccc(C(=O)N2CCCN(C)CC2)cc1S(=O)(=O)N1CCCc2ccccc21,0.8,18,2,0.5,50*,-7
Cc1nn(-c2ccccc2)c2c1C(c1ccccc1)C(C#N)=C(N)O2 (stereo unspecified),0.1,90*,-5,0.1,87*,2
O=C1CSC(c2cccs2)N1c1ccccc1 (stereo unspecified),0.5,55*,7,0.8,21,-2
COc1ccc(OC)c(C2=NOC(C(=O)N3CCN(c4ccccc4)CC3)C2)c1 (stereo unspecified),0.7,29,11,1.7,-72,-4
CCOC(=O)c1[nH]c(C)c(C(=O)N2CCN(C(=O)OCC)CC2)c1CC,1,1,-7,0.9,10,11
CCn1c(SCC(=O)Nc2nc(-c3ccccc3)cs2)nnc1-c1ccccc1O,0.1,89*,3,0,95*,42*
Cn1cnnc1SCC(=O)Nc1ccc2nc(SCc3ccccc3F)sc2c1,0.5,47,-3,0.4,60*,16
CCCOc1ccc(N2C(=O)CC(N(CCC)C(=O)CCC(=O)O)C2=O)cc1 (stereo unspecified),1.1,-9,-1,1.2,-16,11
Cc1cccc(N2CCN(C(=O)CCCOc3ccccc3)CC2)c1C,0.3,75*,16,0.2,81*,33*
COc1ccccc1NC(=O)CN1CCN(CC(=O)Nc2ccc3c(c2)OCO3)CC1,0.1,88*,-5,0.7,34,0
O=C(CSc1nnc(CNc2ccccc2)o1)N1CCN(C(=O)c2ccco2)CC1,/,/,6,/,/,1
c1ccc(CCc2nn3c(C4COc5ccccc5O4)nnc3s2)cc1 (stereo unspecified),0.6,36,5,0.6,43,31*
O=C(Nc1ccc(S(=O)(=O)NCCc2ccccc2)cc1)c1ccc(Br)o1,1.1,-11,16,1,4,11
COCCNC(=O)CN1CCC(NC(=O)Nc2ccccc2)CC1,1.1,-8,22,1.1,-6,-7
O=C(O)c1ccccc1C(=O)NCc1cccnc1,0.7,32,5,1,-2,1
CCCN1C(=O)c2cc(C(=O)O)ccc2C1O (stereo unspecified),1.2,-19,-5,1,0,-6
O=C(Nc1ccccc1N1CCCCC1)c1ccc(N2C(=O)c3ccccc3C2=O)cc1,0.5,49,2,0.5,55*,0
c1cncc(-c2nc(NCc3ccco3)c3ccccc3n2)c1,0.8,24,-5,0.4,62*,57*
CCn1c(SCC(=O)Nc2ccccc2N2CCOCC2)nnc1-c1ccccc1O,0.8,17,-11,0.5,49,11
